Bioassay records as filed in PubChem.
The list is not random: actives were taken first. Their share in the collection is about 3.4%.
SMARCA2 act = SMARCA2 function activation, primary screen. MG213 cells, MMTV-luciferase reporter, dexamethasone, overnight. activation, % at 9.1 µM. 370,000 compounds, 1% hits. AID 652017; in the data active means activation above about 7.8%;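 further: 0% = vehicle wells and 100% = reference activator wells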
FXN GAA850 act = increases GAA850 frataxin promoter reporter activity; HEK293 lucGAA850 FXN promoter luciferase reporter, 24 h; percent of 10 µM SAHA response; activation, % at 6 µM; 360,000 compounds, 0.56% hits; AID 540364;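 active means activation above the average of all compounds screened plus 3 SD, cutoff fixed separately per campaign, cut at about 7.5% in these data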;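 further: 0% = DMSO wells and 100% = 10 µM SAHA wells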
COUP-TFII inh = NR2F2 (human) inhibition, primary screen. P24468. HEK293T NGFI-A luciferase reporter, luminescence. inhibition, % at 8.6 µM. 370,000 compounds, 0.7% hits. AID 686940;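 active means inhibition above a per-plate cutoff, mean inhibition of test wells between control levels plus 3 SD, cut at about 38% in these data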;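 further: cells cotransfected with COUP-TFII expression vector driving the NGFI-A reporter; 0% = median of COUP-TF2 test wells and 100% = reporter-only cells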
GalR3 antagonist = blocks the human galanin receptor 3; AID 651719; HEK293 GalR3-CNG cAMP membrane potential fluorescence; galR3 body fused to GalR1 C-terminus; 360,000 compounds, 0.44% hits; O60755; inhibition, % at 3 µM;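 active means inhibition above the screen-wide average plus 3 SD, cut at about 13% in these data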;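 further: forskolin and galanin both at EC90 stimulate the cells; cAMP rise reported by CNG channel membrane potential dye signal; 0% = forskolin plus galanin with DMSO and 100% = forskolin alone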
Target sequence (O60755 1-299 limits assumed): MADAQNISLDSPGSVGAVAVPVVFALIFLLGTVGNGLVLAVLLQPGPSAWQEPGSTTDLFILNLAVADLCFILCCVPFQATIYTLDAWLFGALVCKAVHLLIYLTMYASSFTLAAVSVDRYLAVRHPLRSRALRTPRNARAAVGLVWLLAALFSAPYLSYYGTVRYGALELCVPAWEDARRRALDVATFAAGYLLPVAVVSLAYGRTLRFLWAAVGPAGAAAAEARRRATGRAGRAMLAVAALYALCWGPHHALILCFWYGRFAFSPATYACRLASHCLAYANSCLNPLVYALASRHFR
Gli-Sufu antag = antagonists of Gli-Sufu signaling; 340,000 compounds, 0.74% hits; Sufu-KO-LIGHT fibroblasts, Gli luciferase reporter luminescence; inhibition, % at 5 µM;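 active means inhibition above about 55%, limit read from the data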;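 further: 0% = DMSO-treated cells and 100% = wells with medium but no cells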
Cardio protect = protects H9c2 cardiomyocytes from peroxide injury; H2O2 injury protection, ATPLite, 2 h; protection from H2O2 cell death, % at 20 µM; 360,000 compounds, 0.63% hits; AID 588492;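 active means compounds giving at least 50% protection of heart cells from peroxide-induced death in the single-dose screen, raw or plate-pattern-corrected value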;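 further: 0% = DMSO wells with peroxide and 100% = DMSO wells without peroxide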
The depositor's hits bear a star; · = no result given.

SMILES | SMARCA2 act | FXN GAA850 act | COUP-TFII inh | GalR3 antagonist | Gli-Sufu antag | Cardio protect
COc1ccc(NS(=O)(=O)c2ccc(C)c(C(=O)OC(C)C(=O)N3CCOCC3)c2)cc1 (stereo not drawn) | -4 | -1 | 1 | -5 | 9 | -3
O=C(/C=C1\NC2(CCCC2)Cc2ccccc21)C(=O)N/N=C/c1ccc(O)c(O)c1 | -6 | 7 | 14 | -5 | 17 | 102*
Cc1cc(=O)n(C)c2ccccc12 | 0 | 0 | -20 | 1 | 3 | 3
CC(=O)Nc1cccc(NC(=O)CSc2ccc(-c3ccccn3)nn2)c1 | 1 | 2 | 4 | 2 | -9 | 67*
CC(C)C[C@H]1COc2cccc(F)c2S(=O)(=O)N1Cc1cn(CC2CCCCC2)nn1 | -4 | · | 9 | · | · | ·
COc1ccc(-c2cc(=O)oc3cc(O)ccc23)cc1 | 2 | -1 | 26 | -6 | -1 | 44
OCc1nc2ccccc2n1Cc1ccc(Cl)cc1 | -3 | -3 | 10 | -5 | 9 | -4
Cc1ccc(Nc2nc(N)nc(CCl)n2)cc1 | -12 | -9 | -22 | 3 | -17 | -5
CN(C)S(=O)(=O)c1cccc(NC(=O)COC(=O)c2ccc([N+](=O)[O-])o2)c1 | 0 | 1 | 9 | -1 | 1 | 102*
CCn1cc(C(=O)N2CCn3c(nc4ccccc43)C2)c(=O)c2ccc(C)nc21 | -2 | 16* | 8 | 2 | 8 | 22
O=C(CSc1nnc(-c2ccccc2)n1Cc1ccccc1)NNC(=O)c1ccccc1O | -1 | -1 | 1 | -5 | -8 | 59*
O=c1[nH]c(N2CCN(c3ccccc3)CC2)nc2c1CCC2 | -1 | -2 | 1 | 2 | 2 | 51*
Cc1ccc(N/C=C(\C2OC(=O)c3ccccc32)[N+](=O)[O-])c(C)c1 (stereo not drawn) | 7 | 1 | 5 | -2 | 0 | -1
Cc1c(N=Nc2c(-c3ccc([N+](=O)[O-])cc3)[nH]n(C(N)=S)c2=O)cccc1[N+](=O)[O-] | -4 | -1 | -4 | -1 | 68* | -16
CCOc1ccccc1NC(=O)Cn1[nH]c(=O)c2ccccc2c1=O | · | -3 | · | · | · | 12
CC(=O)Nc1ccc2c(c1)C(=O)N(C)[C@H]1CC[C@H](CC(=O)NCc3ccc(F)cc3)O[C@@H]1CO2 | 3 | · | 1 | · | · | ·
CCOC(=O)Cc1c(C)nc2c(-c3ccc(Cl)cc3)c[nH]n2c1=O | -2 | -1 | -1 | -2 | 11 | 52*
CCN(CC(=O)Nc1c(F)cccc1F)C(=O)c1ccc(C#N)cc1 | -3 | 0 | 4 | -7 | -5 | 1
Nc1ncc(Br)cc1N=Cc1ccccc1 | 0 | 9.9* | -26 | -4 | -49 | -6
N#CC1=C(N)Oc2c(ccc3cccnc23)C1c1cccnc1 (stereo not drawn) | -3 | -6 | 5 | -4 | 3 | 83*
Cn1cccc1C(=O)N1CCN(S(=O)(=O)c2cccs2)CC1 | -3 | · | 6 | · | · | ·
O=C(NCCc1ccccc1F)c1ccc2c(c1)ncn2C1CCCCC1 | 2 | · | -63 | · | · | ·
Cc1cc(N=Nc2ccccc2)cc(C)c1NC(=O)C(F)(F)F | 0 | 6 | -65 | -5 | -38 | -13
Cc1cc(NC(=O)c2ccc(Cl)cc2)ccc1NC(=O)c1ccccc1Cl | 1 | 3 | -18 | -12 | -25 | -6
CCCN(CCC)S(=O)(=O)c1ccc(C(=O)Nc2nnc(-c3cccc(OC)c3)o2)cc1 | -4 | 1 | 8 | -2 | 21 | 31
CC(C)CCNC(=O)CSc1nc2c(c(=O)[nH]1)CCC2 | · | · | -3 | · | · | ·
COCCNc1nc(NCc2cccc(OC)c2)c2sccc2n1 | 2 | -1 | 19 | 0 | · | -3
CC(=O)Oc1c(-c2ccc(Br)o2)oc2ccccc2c1=O | 1 | 1 | -21 | -6 | -2 | 58*
